Target: T1, ETS1 (UniProt P14921)
T1 sequence: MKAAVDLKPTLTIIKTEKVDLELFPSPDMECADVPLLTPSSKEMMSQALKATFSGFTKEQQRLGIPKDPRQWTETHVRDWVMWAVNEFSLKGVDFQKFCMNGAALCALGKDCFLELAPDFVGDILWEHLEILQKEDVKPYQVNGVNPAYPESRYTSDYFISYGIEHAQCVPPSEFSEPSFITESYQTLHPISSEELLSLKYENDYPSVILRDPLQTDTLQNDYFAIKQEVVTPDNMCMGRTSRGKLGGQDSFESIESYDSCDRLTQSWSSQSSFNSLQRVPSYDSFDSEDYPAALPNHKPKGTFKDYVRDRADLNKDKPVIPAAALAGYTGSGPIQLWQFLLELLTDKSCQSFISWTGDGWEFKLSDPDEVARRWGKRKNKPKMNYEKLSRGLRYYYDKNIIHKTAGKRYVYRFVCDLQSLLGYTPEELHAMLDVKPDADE
Assay: ETS1 binding intensity (PBM fluorescence), ETS1 alone (arbitrary fluorescence units); higher = stronger binding
Conditions: ETS1 concentration 1 nM; RUNX1 concentration 0 nM
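Throughout, for RUNX1 binding intensity (PBM fluorescence), RUNX1 alone: Full-length recombinant human RUNX1 bound to double-stranded 36-bp genomic probes on a high-density microarray, scored as Alexa488 fluorescence per spot via anti-RUNX1 antibody, median of four replicate spots.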

Sequence | ETS1 binding intensity
TCACTCCTCTTCCTTCCTGCCACCCACAGGGTCAGC | 532
TTTCTCTTCCTGTTTCCACCCTGACCACAGCCAGCT | 476
TGTCCGGGCAGGAAGGGGTGCTCTGTGGGCTTGGAG | 948
GCTTTGCAGTTTCCTCTGTGGAACACCACACACAGT | 418
CTGCCTTGCTTTTCCGGTCGCCGCGGTCCTCTGCGC | 2130
TGGCTGTGAGCTGCAGGATGTGGTCAGGAGAGGAAG | 2180
AGCGGCTTCCTGCTGGGCTTTTGCACTCCCCACAAC | 510
CTGTGGCCTAGAAGCTTCCTGCCGCAGCTCTGAGGA | 534
AGCTTGACGAAGGCTTCCTGTGGTTTGGGTTGATGT | 486
CTCCTGAGGAAGTAGTTACAGACACCACAGCGGAGG | 511
CTCTTCAGCAGGAAATGATGTGGTAAAACAGGGTTA | 3000
CCCAGCCCTGCTGCCGGATGTGGTGAGGCCCAGGTG | 5030
GCCCAGGGCGGCCGGAAGTTTGCGGGGCGGGGCGGA | 8880
ACCGGAAGGGCGGGGGCGTGGCGAGGTACCGCAGAC | 1170
TGGGATTCTCACTTCCGATCAGCGGTCCTGAACCCG | 707
AATATAGGAAGTGTCAGCTAGGGAACTCAACCACAA | 496
ACGGACAGAATTTCCTCCCCCGTCACCACAGCGACC | 686
TTTCCACTTCCTGTTCTACTTGTGGCTACTGACTCA | 2530

Target: RUNX1 (UniProt Q01196)
Assay: RUNX1 binding intensity (PBM fluorescence), RUNX1 alone (arbitrary fluorescence units); higher = stronger binding
Conditions: RUNX1 concentration 2 nM; ETS1 concentration 0 nM
Experimental: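 Cooperative gcPBM on 36-bp genomic probes with neighbouring ETS1 and RUNX1 sites. Recombinant human RUNX1 (2 nM) was incubated alone or with ETS1 (25 nM) and detected with anti-RUNX1 antibody plus Alexa488 secondary. Values are medians over 4 replicate spots; the RUNX1+ETS1 data were normalised to the RUNX1-only data. The probes sit in constant array flanks that are not printed.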

RUNX1, sequence (Q01196 whole entry): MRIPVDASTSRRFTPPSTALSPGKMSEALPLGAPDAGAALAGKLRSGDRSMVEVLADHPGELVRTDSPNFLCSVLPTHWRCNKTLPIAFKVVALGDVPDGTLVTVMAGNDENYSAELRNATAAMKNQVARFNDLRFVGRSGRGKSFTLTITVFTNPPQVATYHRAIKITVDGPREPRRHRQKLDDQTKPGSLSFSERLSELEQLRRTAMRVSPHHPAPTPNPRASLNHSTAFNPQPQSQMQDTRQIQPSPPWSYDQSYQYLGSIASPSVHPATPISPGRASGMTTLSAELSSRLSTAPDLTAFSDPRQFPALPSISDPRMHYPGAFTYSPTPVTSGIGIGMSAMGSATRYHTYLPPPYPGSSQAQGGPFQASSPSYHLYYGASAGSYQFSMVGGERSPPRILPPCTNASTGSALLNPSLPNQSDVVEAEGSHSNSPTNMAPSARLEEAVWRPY

Sequence | RUNX1 binding intensity
GCCCCGGAAGTGGCCCGGCTGTTGGCCGCAGCGGGA | 667
GCAGTCAGAAGGTGCGGATGCGGTAAGGTATGCGCT | 835
ATCTTACCCCGGAAATGACAACAGTGCCGCAAACTG | 906
TGGGCAGGAAGTGGTATCTGATTGTGGTTTTGATTT | 1360
GTTGGGAGGCGCACATCCGGCGGTTACCCGGTGCTT | 785
GCGCGGACAGAGAAAGGATGTGGTATAGCAGAAAGT | 727
ACACCCCAGGAAGTGGCAGAGACCACAACAAGTCAG | 874
GCCCCCATGCTTCCTGTTGTGGGAGATGAAGTGTGG | 878
TTTCTCTTCCTGTTTCCACCCTGACCACAGCCAGCT | 2930
TGGCTGTGAGCTGCAGGATGTGGTCAGGAGAGGAAG | 804
CTCTTCAGCAGGAAATGATGTGGTAAAACAGGGTTA | 856
CCCAGCCCTGCTGCCGGATGTGGTGAGGCCCAGGTG | 768
GCCCAGGGCGGCCGGAAGTTTGCGGGGCGGGGCGGA | 754
TTTCCACTTCCTGTTCTACTTGTGGCTACTGACTCA | 1100

From the supplement of paper PMC10681739
